# Test system: not listed separately
# Experiment: small-molecule microarray binders of probe aEGFR, primary screen, biochemical, biotinylated probe, 635/667 nm fluorescence (AID 1097);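 further: probe is a biotinylated anti-EGFR antibody binding compounds printed on slides; score combines fluorescence near 667 nm and signal to noise of each spot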
# Conditions: higher = more signal
row,SMILES,composite z-score
1,CCC#CCN(Cc1ccccc1Br)[C@H](/C=C/C1CC1)[C@@H](O)Cc1ccccc1,-0.18
2,COC(=O)[C@@]1(Cc2ccccc2)[C@H]2c3cc(C(=O)N(C)C)n(Cc4ccc(C)o4)c3C[C@H]2CN1C(=O)c1ccccc1,0.667
3,CC(C)NC(=O)[C@@]1(C)c2ccccc2C(=O)N(Cc2ccc(OC(F)(F)F)cc2)[C@H]1c1ccc(CO)cc1,-0.349
4,COc1ccc([Si](C)(C)[C@@H]2[C@@H](CC(=O)N3CCC[C@H]3CO)O[C@]3(C(=O)N(Cc4cccc(N5C(=O)COc6ccccc65)c4)c4ccccc43)[C@H]2C)cc1,-0.165
5,CCCC[C@@H](O)C1=C(COC)C[C@H]2C(=O)N(C)C(=O)[C@H]2[C@H]1CO,-0.156
6,COc1ccc([Si](C)(C)[C@@H]2[C@@H](CC(=O)N(CCO)Cc3ccccc3)O[C@]3(C(=O)N(Cc4cccc(N5CCCCC5=O)c4)c4ccccc43)[C@H]2C)cc1,-0.151
7,COc1ccc(CCNC(=O)[C@@]2(Sc3ccc(C)cc3)CC(=O)N(Cc3ccccc3C(F)(F)F)[C@@H]2c2ccc(CO)cc2I)cc1,-0.264
8,[N-]=[N+]=Nc1ccccc1[C@@H]1OC(c2ccc(OCCCO)cc2)=N[C@]1(Cc1ccccc1)C(=O)N1CCCCC1,0.001
9,Cc1ccc(S[C@]2(C(=O)NCc3ccccc3)CC(=O)N(C3CCCCC3)[C@@H]2c2ccc(CO)cc2I)cc1,-0.139
10,COc1ccc([Si](C)(C)[C@H]2[C@H](CC(=O)N(CCO)Cc3ccccc3)O[C@@]3(C(=O)N(C)c4c(Br)cc(C)cc43)[C@@H]2C)cc1,-0.126
11,[N-]=[N+]=Nc1ccccc1[C@@H]1OC(c2ccc(OCCCO)cc2)=N[C@]1(Cc1ccccc1)C(=O)O,-0.268
12,CCCC1(C(=O)OC)C=C2C(=C(C)C(=O)C2C)CN1 (stereo not given),-0.0828
13,COCC(=C=CC[C@H](O)c1ccccc1OCCO)C[C@H](O)c1ccccn1,0.122
14,Oc1ccc2cc[n+](Cc3cc4c(cc3Br)OCO4)cc2c1,-0.211
15,CC(C)[Si]1(C(C)C)OCc2cc(C3CC3)nc(-c3ccc(Oc4ccccc4)cc3)c21,-0.062
16,[N-]=[N+]=Nc1ccccc1C[C@]1(C(=O)N2CCOCC2)COC(c2ccc(OCCCO)cc2)=N1,0.0308
17,[N-]=[N+]=Nc1ccccc1C[C@@]1(C(=O)NCCN2CCOCC2)N=C(c2ccc(OCCCO)cc2)O[C@@H]1c1ccccc1N=[N+]=[N-],0.0045
18,CCCCC(CC)C(O)C1C=CC2C(=O)N(C)C(=O)C2N1Nc1ccccc1 (stereo not given),-0.154
19,O=C1N(CCS(=O)(=O)c2ccccc2)c2ccccc2[C@H]2OC(c3ccc(OCCCO)cc3)=N[C@@]12Cc1ccccc1,0.263
20,COc1ccc(C#Cc2ccc3c(c2)[C@]2(C(=O)N3)[C@H](c3ccc(O)cc3)N3[C@H](c4ccccc4)[C@H](c4ccccc4)OC(=O)[C@H]3[C@@H]2C(=O)Nc2nc3ccccc3s2)cc1,0.484
21,CCOc1cc(C(O)C2C=CC3C(=O)NC(=O)C3N2Nc2ccc(Cl)cc2Cl)ccc1O (stereo not given),-0.16
22,Cc1ccc(S[C@]2(C(=O)NCC(F)(F)F)CC(=O)N(Cc3cc(C(F)(F)F)cc(C(F)(F)F)c3)[C@@H]2c2ccc(CO)cc2I)cc1,-0.556
23,C=CCC(OC(C)=O)[C@@H]1[C@@H](N(Cc2cc3ccccc3o2)C(=O)Cc2ccc(F)cc2)c2cc(OCCCO)ccc2N1C(=O)Cc1ccc2ccccc2c1 (stereo not given in full),-0.185
24,CO[C@H]1O[C@H](CO)[C@@H](OC(=O)Nc2ccccc2)[C@H](OC(=O)c2cc3ccccc3[nH]2)[C@H]1OC(=O)c1cc2ccccc2[nH]1,0.0153

# Test system: Plasmodium falciparum Sir2 (PF13_0152, Sir2A)
# Experiment: pfSir2 binders on small-molecule microarrays, primary screen, biochemical, small-molecule microarray, 635 nm fluorescence (AID 1098);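 further: score merges spot fluorescence intensity with its signal-to-noise ratio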
# Conditions: small-molecule microarray binding, fluorescence 635 nm; higher = more signal
row,SMILES,composite z-score
1,COc1cc2c(cc1O)C(c1ccc(CN3CCCC3)cc1)N(Cc1cc3c(cc1Br)OCO3)CC2 (stereo not given),-0.115
2,CCCC[C@@H]1C[C@H]1[C@@H](NC(=O)c1cccs1)c1ccccc1C(F)(F)F,0.67
3,CCOC(=O)C1=C[C@@H](c2ccccc2)N(S(=O)(=O)c2ccc(C)cc2)[C@H]1c1ccc(OC)cc1,0.979
4,C=CCC(OC(C)=O)[C@@H]1[C@@H](N(Cc2ccc(-c3cccc(C(F)(F)F)c3)o2)C(=O)Cc2ccc(OC)cc2)c2cc(OCCCO)ccc2N1C(=O)c1ccc(-c2ccccc2)cc1 (stereo not given in full),-0.318
5,C=CC[C@@H](OC(=O)Nc1ccc(SC)cc1)c1ccc(O)c(F)c1,0.522
6,CCCCC=C[C@@H](NC(=O)OCc1ccccc1Cl)c1ccccc1,0.732
7,C=CCC(OC(C)=O)[C@@H]1[C@@H](N(Cc2cccc3ccccc23)C(=O)Cc2ccc(OC)cc2)c2cc(OCCCO)ccc2N1C(=O)c1ccc(-c2ccccc2)cc1 (stereo not given in full),-0.203
8,CCCC=C(CCC)[C@@H](NP(=O)(c1ccccc1)c1ccccc1)c1ccc(-c2ccccc2)cc1,0.517
9,COCCCNC(=O)[C@@]1(CCC(=O)OC(C)(C)C)N=C(c2ccc(OCCCO)cc2)O[C@H]1c1ccccc1N=[N+]=[N-],1.46
10,O=C(Cc1ccccc1)[C@H]1C2C=CCCC(c3ccccc3)=C2CN1Cc1ccccc1 (stereo not given in full),-0.313
11,COC(=O)[C@@]1(Cc2ccc(F)cc2)[C@H]2c3cc(C(=O)N4CCCC4)n(Cc4ccc(C)c(F)c4F)c3C[C@H]2CN1C(=O)c1ccccc1,0.961
12,COc1ccc(C#Cc2ccc3c(c2)[C@]2(C(=O)N3)[C@H](C(=O)O)[C@H]3C(=O)O[C@H](c4ccccc4)[C@H](c4ccccc4)N3[C@@H]2c2ccc(O)cc2)cc1,1.52
13,CCC#CCN(Cc1ccccc1Br)[C@H](/C=C/C1CC1)[C@@H](O)Cc1ccccc1,-0.306
14,COC(=O)[C@@]1(Cc2ccccc2)[C@H]2c3cc(C(=O)N(C)C)n(Cc4ccc(C)o4)c3C[C@H]2CN1C(=O)c1ccccc1,0.527
15,CC(C)NC(=O)[C@@]1(C)c2ccccc2C(=O)N(Cc2ccc(OC(F)(F)F)cc2)[C@H]1c1ccc(CO)cc1,1.43
16,COc1ccc([Si](C)(C)[C@@H]2[C@@H](CC(=O)N3CCC[C@H]3CO)O[C@]3(C(=O)N(Cc4cccc(N5C(=O)COc6ccccc65)c4)c4ccccc43)[C@H]2C)cc1,0.911
17,CCCC[C@@H](O)C1=C(COC)C[C@H]2C(=O)N(C)C(=O)[C@H]2[C@H]1CO,0.0237
18,COc1ccc([Si](C)(C)[C@@H]2[C@@H](CC(=O)N(CCO)Cc3ccccc3)O[C@]3(C(=O)N(Cc4cccc(N5CCCCC5=O)c4)c4ccccc43)[C@H]2C)cc1,1.16

row,SMILES,composite z-score
1,COc1ccc(CCNC(=O)[C@@]2(Sc3ccc(C)cc3)CC(=O)N(Cc3ccccc3C(F)(F)F)[C@@H]2c2ccc(CO)cc2I)cc1,1.09
2,[N-]=[N+]=Nc1ccccc1[C@@H]1OC(c2ccc(OCCCO)cc2)=N[C@]1(Cc1ccccc1)C(=O)N1CCCCC1,1.16
3,Cc1ccc(S[C@]2(C(=O)NCc3ccccc3)CC(=O)N(C3CCCCC3)[C@@H]2c2ccc(CO)cc2I)cc1,1.25
4,COc1ccc([Si](C)(C)[C@H]2[C@H](CC(=O)N(CCO)Cc3ccccc3)O[C@@]3(C(=O)N(C)c4c(Br)cc(C)cc43)[C@@H]2C)cc1,0.827
5,[N-]=[N+]=Nc1ccccc1[C@@H]1OC(c2ccc(OCCCO)cc2)=N[C@]1(Cc1ccccc1)C(=O)O,0.77
6,CCCC1(C(=O)OC)C=C2C(=C(C)C(=O)C2C)CN1 (stereo not given),-0.79
7,COCC(=C=CC[C@H](O)c1ccccc1OCCO)C[C@H](O)c1ccccn1,0.34
8,Oc1ccc2cc[n+](Cc3cc4c(cc3Br)OCO4)cc2c1,-1.19
9,CC(C)[Si]1(C(C)C)OCc2cc(C3CC3)nc(-c3ccc(Oc4ccccc4)cc3)c21,-0.777
10,[N-]=[N+]=Nc1ccccc1C[C@]1(C(=O)N2CCOCC2)COC(c2ccc(OCCCO)cc2)=N1,1.6
11,[N-]=[N+]=Nc1ccccc1C[C@@]1(C(=O)NCCN2CCOCC2)N=C(c2ccc(OCCCO)cc2)O[C@@H]1c1ccccc1N=[N+]=[N-],1.53
12,CCCCC(CC)C(O)C1C=CC2C(=O)N(C)C(=O)C2N1Nc1ccccc1 (stereo not given),0.579
13,O=C1N(CCS(=O)(=O)c2ccccc2)c2ccccc2[C@H]2OC(c3ccc(OCCCO)cc3)=N[C@@]12Cc1ccccc1,1.29
14,COc1ccc(C#Cc2ccc3c(c2)[C@]2(C(=O)N3)[C@H](c3ccc(O)cc3)N3[C@H](c4ccccc4)[C@H](c4ccccc4)OC(=O)[C@H]3[C@@H]2C(=O)Nc2nc3ccccc3s2)cc1,1.48
15,CCOc1cc(C(O)C2C=CC3C(=O)NC(=O)C3N2Nc2ccc(Cl)cc2Cl)ccc1O (stereo not given),-0.402
16,Cc1ccc(S[C@]2(C(=O)NCC(F)(F)F)CC(=O)N(Cc3cc(C(F)(F)F)cc(C(F)(F)F)c3)[C@@H]2c2ccc(CO)cc2I)cc1,1.4
17,C=CCC(OC(C)=O)[C@@H]1[C@@H](N(Cc2cc3ccccc3o2)C(=O)Cc2ccc(F)cc2)c2cc(OCCCO)ccc2N1C(=O)Cc1ccc2ccccc2c1 (stereo not given in full),-0.255
18,CO[C@H]1O[C@H](CO)[C@@H](OC(=O)Nc2ccccc2)[C@H](OC(=O)c2cc3ccccc3[nH]2)[C@H]1OC(=O)c1cc2ccccc2[nH]1,0.494
